# Assay results from PubChem BioAssay (NCI).
# “And” between values parts separate entries of the source, which are not always exact repeats. Equal values may be shown once. Compounds without any hit were thinned out: in the full panel of roughly 79,000, 15% have a hit. Unmarked numbers belong to inactive results. The source made the active and inactive calls. Cut-off read from the data, not from the text of the source: active = growth inhibition above about 70%; inactive = the rest.
# Legend:
# [1] = NCI Yeast Anticancer Drug Screen. Data for the rad50 strain (AID 155);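 note: 0% = growth of vehicle-only cultures of the same strain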; conditions: S. cerevisiae rad50 strain growth inhibition, stronger effect = higher value
# Outline: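 Genetically altered yeast (DNA repair pathway); compound treatment; growth inhibition vs vehicle ctrl.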
# [2] = NCI Yeast Anticancer Drug Screen. Data for the mec2-1 strain (AID 157); conditions: S. cerevisiae mec2-1 strain, stronger effect = higher value
# Outline: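 mec2-1 yeast strain, carrying an alteration in DNA damage repair or cell cycle control, was exposed to compounds; growth inhibition was measured relative to vehicle-treated controls.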
# [3] = NCI Yeast Anticancer Drug Screen. Data for the sgs1 mgt1 strain (AID 161);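 note: 0% = growth of cultures given vehicle only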; conditions: S. cerevisiae sgs1 mgt1 strain, stronger effect = higher value
# Outline: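 Yeast cells carrying a defined DNA-repair defect were exposed to test compounds. Growth inhibition was measured relative to vehicle-treated controls.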
# [4] = NCI Yeast Anticancer Drug Screen. Data for the cln2 rad14 strain (AID 165);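 note: 0% = growth equal to vehicle treated cultures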; conditions: S. cerevisiae cln2 rad14 strain, stronger effect = higher value
# Outline: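 Yeast carrying cln2 and rad14 alterations (cell cycle control and DNA damage repair) were exposed to compounds. Growth inhibition was measured against vehicle-treated controls.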
# [5] = NCI Yeast Anticancer Drug Screen. Data for the mlh1 rad18 strain (AID 175); conditions: S. cerevisiae mlh1 rad18 strain growth inhibition, stronger effect = higher value
# Outline: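 Growth inhibition of the yeast strain was measured after compound exposure and expressed relative to vehicle-treated controls. The strain carries defined defects in DNA damage repair.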
# [6] = NCI Yeast Anticancer Drug Screen. Data for the bub3 strain (AID 167); conditions: S. cerevisiae bub3 mutant strain, stronger effect = higher value
# Outline: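 Yeast carrying a defined mutation is treated with each compound, and growth is compared with that of vehicle-exposed cells to give inhibition.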
# [7] = at 5.0 µM (retest, dose inferred, filed as 0.5)
# [8] = at 50.0 µM (retest, dose inferred, filed as 5.0)
SMILES,"growth inhibition [1, 7] [%]","growth inhibition [1, 8]",growth inhibition ([1]; at 50.0 µM),"growth inhibition [2, 7]","growth inhibition [2, 8]",growth inhibition ([2]; at 50.0 µM),"growth inhibition [3, 7]","growth inhibition [3, 8]",growth inhibition ([3]; at 50.0 µM),"growth inhibition [4, 7]","growth inhibition [4, 8]",growth inhibition ([4]; at 50.0 µM),"growth inhibition [5, 7]","growth inhibition [5, 8]",growth inhibition ([5]; at 50.0 µM),"growth inhibition [6, 7]","growth inhibition [6, 8]",growth inhibition ([6]; at 50.0 µM)
CO/N=C/c1ccc([N+](=O)[O-])s1,-147,95% (active),65.7%,-44%,80% (active),16.6%,-51%,71% (active),33.8%,-63%,48%,7.5%,-108%,94% (active),75.5% (active),–,–,–
N/C(=N\N=C/c1ccc(O)c(O)c1O)NO,-2,26%,41.1%,5%,21%,17.8%,-7%,8%,28.5%,-2%,-6%,17.7%,-5%,7%,64.7%,–,–,–
Cc1nc2ccc(NCCN(C)C)c3c(=O)c4cc(O)ccc4n1c23,25,63%,-20.4%,-3%,12%,20.4%,-4%,16%,-4.45%,–,–,–,-3%,20%,61.4%,13%,13%,1.4%
BrCN(CBr)c1ccc2c(c1)Cc1cc(Br)ccc1-2,4,-4%,70.4% (active),-3%,-4%,28.4%,–,–,–,7%,11%,-1.35%,3%,-7%,74.3% (active),1%,-2%,25.8%
Clc1ccc(COC(CN2CCOCC2)c2ccccc2)c(Cl)c1 (centres undefined),2,89% (active),94.8% (active),8%,92% (active),96.2% (active),–,–,–,11%,83% (active),98.2% (active),11%,87% (active),97.6% (active),23%,95% (active),94.9% (active)
CC(C)(C)c1ccc2c(c1)CNCCNCc1cc(C(C)(C)C)ccc1OCC1(CO2)COc2ccc(C(C)(C)C)cc2CNCCNCc2cc(C(C)(C)C)ccc2OC1,–,–,–,99% (active),94% (active),90% (active),99% (active),92% (active),92.2% (active),99% (active),92% (active),89.5% (active),98% (active),92% (active),88.2% (active),98% (active),91% (active),89% (active)
NC(CC(=O)O)c1ccccc1 (centres undefined),–,–,6.2% and -0.2% and -0.5%,–,–,8.8% and -3.45% and -4.3%,–,–,-5.95% and 2.35% and -0.05%,–,–,14.2% and -33.1% and -4.9%,–,–,-8.9% and 9.75% and -24.9%,–,–,-12.7% and -10.4% and -18.2%
CCCCNC(=S)NC1OC(CO)C(O)C(O)C1O (centres undefined),–,–,–,2%,10%,99.4% (active),-1%,0%,99.5% (active),-4%,-3%,99% (active),-1%,20%,99% (active),-4%,-4%,99.2% (active)
COC(=O)C1(C)CCc2c(ccc3cccc(OC)c23)C1=O (centres undefined),0,99% (active),1.65%,–,–,–,2%,98% (active),66.9%,-9%,97% (active),-3.75%,1%,99% (active),44.5%,20%,99% (active),86.8% (active)
O=C(NCCCN1CCN(CCCNC(=O)c2cc(-c3ccccc3)nc3ccccc23)CC1)c1cc(-c2ccccc2)nc2ccccc12,49,95% (active),84.6% (active),–,–,–,26%,75% (active),8.55%,29%,41%,86.3% (active),38%,96% (active),81.9% (active),30%,64%,86.1% (active)
C/C(=N/NC(=O)Nc1ccc(N=Nc2ccccc2)cc1)c1cccnc1,–,–,–,-3%,-11%,-9.55%,2%,21%,19.6%,36%,-51%,-1.5%,5%,25%,14.3%,7%,4%,10.8%
Oc1ccc(O)c2nc3ccccc3nc12,20,97% (active),50.8%,–,–,–,8%,98% (active),24.1%,2%,98% (active),-1.85%,24%,97% (active),76.4% (active),6%,98% (active),68.2%
Cc1ccnc(N)c1,–,–,-10.2% and -13.3% and 9.05%,–,–,-3.4% and -17.8% and 11.4%,–,–,2.2% and -19.4% and -6.3%,–,–,-34.4% and -28.6% and -33.6%,–,–,1.35% and 16.1% and 1.85%,–,–,0.95% and 7.15% and -8.9%
Cc1c(C(=O)O)nc(C(Br)(Br)Br)[nH]c1=O,6,8%,54.2%,–,–,–,2%,26%,71.3% (active),1%,0%,14.7%,6%,27%,53%,4%,2%,1.5%
O=C(NCCc1c(-c2ccccc2)[nH]c2ccccc12)C(F)(F)C(F)(F)F,–,–,–,1%,1%,91% (active),33%,33%,84.8% (active),4%,4%,81.6% (active),23%,23%,30.1%,5%,5%,79% (active)
CCC(COS(=O)(=O)c1ccc(C)cc1)(COS(=O)(=O)c1ccc(C)cc1)COS(=O)(=O)c1ccc(C)cc1,3,0%,13.7%,–,–,–,-17%,-38%,42%,3%,14%,57.9%,-35%,-40%,25.8%,3%,10%,21.6%
CCC(CC)N(CCNc1cc(OC)cc2cccnc12)CC(C)C,7,7%,60.8%,1%,0%,26%,–,–,–,9%,-6%,49.5%,4%,10%,67.8%,4%,11%,57%
COC1=C2C[C@@H](C)C[C@@H](OC)[C@@H](O)[C@H](C)/C=C(\C)[C@@H](OC(N)=O)[C@H](OC)/C=C\C=C(/C)C(=O)NC(=CC1=O)C2=O,–,–,–,81% (active),91% (active),89.7% (active),86% (active),92% (active),91.5% (active),56%,85% (active),84.8% (active),69%,85% (active),90% (active),84% (active),88% (active),89.7% (active)
CS(=O)(=O)C(=Cc1ccccc1Cl)S(C)(=O)=O,–,–,–,20%,29%,-1.65%,11%,7%,4.05%,2%,13%,12.1%,38%,62%,-28.1%,0%,6%,5%
CCCCCCCCCCCCNCC(=O)O,–,–,–,1%,60%,87.6% (active),3%,23%,74.5% (active),1%,53%,-6.3%,3%,55%,92% (active),7%,67%,92.2% (active)
O=S(=O)(/C=C/c1cccnc1)/C=C/c1cccnc1,–,–,–,–,–,–,1%,6%,5.3%,3%,10%,82.8% (active),-4%,-1%,1.25%,-2%,3%,20.8%
COc1cc(OC)c(/C=C\c2ccnc3ccccc23)c(OC)c1,–,–,–,32%,93% (active),86.3% (active),26%,96% (active),84.7% (active),19%,55%,37.5%,41%,91% (active),-2.05%,22%,98% (active),35%
